Insulin prom inh: TRM-6 insulin promoter activity inhibition; TRM-6 cells (human fetal islet line), insulin promoter-eGFP reporter, imaging; reporter expression induced with tamoxifen; inhibition, % at 2 µM; 130,000 tested, 0.9% active; AID 1273;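 active = inhibition above the mean plus 3 SD, with well images judged a real hit on visual review, cut at about 60% in these data, passing the limit was not always enough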
ROMK primary: human ROMK K+ channel modulation, primary screen; B-score at 10 µM; AID 1918; 130,000 tested, 2% active; Tet-inducible ROMK, thallium flux fluorescence; actives lie on both sides; P48048;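 active = signal ratio slope over the read window, or its plate-corrected B-score, at least 3 SD from the plate mean, either direction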;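 also: B-score of the F/F0 ratio slope over 7 to 12 s after thallium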
Insulin prom up: MIN6 insulin promoter up-regulation; MIN6 insulin promoter-GFP reporter, high-content imaging; hits give high values; z-score at 5 µM; 190,000 tested, 0.3% active; AID 1625;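 active = z-score above 3 at 5 µM with at least 500 cells counted in the well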
WT yeast gro inh: growth inhibition of WT yeast, mitochondrial fusion screen. mitochondrial fusion phenotypic screen, WT strain. inhibition, % at 10 µM. 190,000 tested, 2.1% active. AID 1362; in the data active = inhibition above about 58%; tested in S. cerevisiae
L major viab: reduces viability of Leishmania major promastigotes; resazurin fluorescence viability; inhibition, % at 10 µM; 200,000 tested, 9% active; in the data active = inhibition above about 50%;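 also: promastigotes grown with compound for 44 hours at 28 °C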
KCC2 mod: modulates chloride dependent transport by human KCC2. 190,000 tested, 2.2% active. Q9H2X9. B-score of Tl+ flux slope (higher = more flux/activation; lower = inhibition) at 10 µM. KCC2 cells, thallium flux FluoZin-2 fluorescence;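 active = thallium flux slope and its plate-corrected score both differing from the plate sample mean at a set confidence after two filtering rounds, in either direction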;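 also: slope of fluorescence scaled to starting intensity during 10 to 20 s after thallium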
Target sequence (Q9H2X9 whole entry, looked up): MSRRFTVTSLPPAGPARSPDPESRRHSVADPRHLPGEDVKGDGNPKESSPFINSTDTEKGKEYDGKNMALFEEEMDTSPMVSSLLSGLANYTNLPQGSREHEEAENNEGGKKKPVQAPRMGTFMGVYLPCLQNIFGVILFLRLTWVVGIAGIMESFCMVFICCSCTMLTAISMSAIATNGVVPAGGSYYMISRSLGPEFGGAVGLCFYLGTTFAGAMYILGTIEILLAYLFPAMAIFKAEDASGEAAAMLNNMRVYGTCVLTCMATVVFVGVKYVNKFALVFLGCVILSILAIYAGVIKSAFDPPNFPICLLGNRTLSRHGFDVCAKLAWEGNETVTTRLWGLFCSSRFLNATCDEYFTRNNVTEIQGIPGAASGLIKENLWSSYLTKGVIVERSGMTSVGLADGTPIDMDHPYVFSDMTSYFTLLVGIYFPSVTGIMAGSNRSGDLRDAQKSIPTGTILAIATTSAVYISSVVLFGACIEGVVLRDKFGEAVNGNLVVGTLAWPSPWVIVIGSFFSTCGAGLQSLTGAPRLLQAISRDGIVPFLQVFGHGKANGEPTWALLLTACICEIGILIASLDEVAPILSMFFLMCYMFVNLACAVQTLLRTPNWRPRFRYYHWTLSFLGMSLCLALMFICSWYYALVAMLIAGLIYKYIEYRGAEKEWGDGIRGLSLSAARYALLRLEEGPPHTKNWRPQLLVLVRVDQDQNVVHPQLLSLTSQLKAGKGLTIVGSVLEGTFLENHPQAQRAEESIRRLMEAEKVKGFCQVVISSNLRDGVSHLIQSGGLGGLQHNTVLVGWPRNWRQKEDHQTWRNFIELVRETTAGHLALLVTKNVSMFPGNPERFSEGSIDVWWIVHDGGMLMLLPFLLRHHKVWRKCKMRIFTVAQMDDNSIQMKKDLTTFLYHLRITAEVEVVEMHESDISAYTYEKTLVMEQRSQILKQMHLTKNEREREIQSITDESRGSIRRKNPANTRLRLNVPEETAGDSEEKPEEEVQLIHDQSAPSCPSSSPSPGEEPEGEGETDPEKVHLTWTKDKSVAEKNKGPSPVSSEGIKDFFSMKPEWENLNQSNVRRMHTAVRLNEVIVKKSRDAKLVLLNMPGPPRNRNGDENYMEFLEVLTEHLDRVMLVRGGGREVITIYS
Starred values were filed as active, the others as inactive; ? = inconclusive; . = no result shown. Hits are enriched below; roughly 12% of the tested compounds scored in any of these assays.

SMILES | Insulin prom inh | ROMK primary | Insulin prom up | WT yeast gro inh | L major viab | KCC2 mod
CCCN1C(=O)/C(=C/c2nc3ccccc3c(=O)[nH]2)c2ccccc21 | -10.3 | . | -0.22 | 8.4 | 99.8* | 1.51
COC(=O)c1cc(OC)c(OC)cc1NC(=S)N1CCN(C/C=C/c2ccccc2)CC1 | -31.6 | -0.997 | 0.87 | 16.8 | 99.4* | -1.49
CC(=O)Nc1ccc(S(=O)(=O)NNC(=O)COc2cccc(C)c2)cc1 | . | -0.169 | -0.42 | 3.9 | -4.1 | -0.311
O=C(NCCCN1CCOCC1)C(=O)NCC1CCCO1 (stereo not drawn) | -13.9 | 1.44 | -0.14 | -3.5 | 33.9 | 0.221
Cn1c(Cc2ccccc2)nnc1SCc1ccc(C(=O)O)cc1 | 75.0* | 0.473 | 0.39 | -4.6 | -0.2 | -0.0773
O=C(C[n+]1cc(-c2ccc(Cl)cc2)n2c1CCCCC2)c1ccccc1 | . | . | -1.62 | . | . | 1.04
CCOc1ccc(N2C(N)=NC(N)=NC2(C)C)cc1 | 0.0 | 0.614 | -4.31 | 1.9 | 1.5 | 0.355
COc1ccc([N+](=O)[O-])cc1NC(=O)COC(C)=O | ? | 1.3 | 1.66 | 3.8 | -5.4 | 0.944
CSc1ccccc1C(=O)N1CCN(c2ncccn2)CC1 | 36.4 | 1.08 | -0.29 | 5.6 | -8.3 | -0.751
CC(=O)NC(C)C(=O)OCC(=O)Nc1ccc(Br)cc1 (stereo not drawn) | 89.3* | 0.559 | 1.79 | 8.1 | 2.8 | 0.0177
Cc1nn(CCC#N)c2nc(-c3ccccc3)cc(C(F)(F)F)c12 | 37.1 | -0.667 | . | -18.8 | 20.2 | 0.809
CCCCOc1ccccc1C1C(C(=O)OC)=C(C)N(C)C(C)=C1C(=O)OC | 12.5 | . | . | 3.2 | 87.7* | -0.815
C=CCn1c(SCC)nc2sc3c(c2c1=O)CCc1ccccc1-3 | 0.0 | -0.771 | -0.73 | 34.2 | 3.5 | 0.771
Cc1onc(-c2c(F)cccc2Cl)c1C(=O)OCn1nnc2ccccc2c1=O | ? | . | -0.34 | -6.9 | 99.4* | -0.66
CCOC(=O)C1(Cc2cccc(OC)c2)CCN(Cc2ccc(OC)c(OC)c2)CC1 | . | 0.456 | -0.32 | 32.1 | 90.5* | -0.52
CC(=O)N(C)c1nnc(-c2cnccn2)s1 | 33.3 | . | -0.3 | 73.7* | -2.9 | 0.0342
COc1ccc2nc(/N=C(\N)NC(=O)N3c4ccccc4Sc4ccccc43)nc(C)c2c1 | 2.9 | 0.323 | -0.15 | 2.9 | 13.3 | 0.242
Cc1ccc(NC(=O)CC2SCCNC2=O)cc1[N+](=O)[O-] (stereo not drawn) | . | . | -0.08 | . | . | 0.751
CCCOc1ccc(S(=O)(=O)NCCCN2CCOCC2)c2ccccc12 | 18.5 | -1.32 | . | -3.3 | 27.8 | .
O=C(Nc1ccccc1N1CCOCC1)c1cc2c(s1)CCCCC2 | 28.6 | . | -0.61 | 56.7 | 30.7 | -0.299
Cc1cc(C)cc(NC(=O)Nc2cc(-c3ccccc3)nn2C)c1 | . | 0.0024 | -0.02 | . | . | -0.214
Cn1cc(C(=O)c2ccc(F)cc2)cc1-c1nc2ccccc2n1C | -20.0 | . | -0.04 | 7.9 | 71.0* | -2.69
Cc1cc(C)c2c3c(sc2n1)C(c1cccc(F)c1)C(C#N)=C(N)O3 (stereo not drawn) | 21.7 | 0.366 | -0.41 | 9.5 | 88.9* | 0.895
CC1CCc2c(C(=O)NCCCN3CCOCC3)csc2C1 (stereo not drawn) | . | -2.15 | 0.16 | 9.2 | 92.8* | 0.524
CN(C)c1nc(N/N=C/c2ccccc2O)nc(Nc2ccc(F)cc2)n1 | . | 0.401 | -1.85 | 34.0 | 83.7* | 0.739
SMILES | Insulin prom inh | ROMK primary | Insulin prom up | WT yeast gro inh | L major viab | KCC2 mod
O=C(N/N=C/C=C/c1ccco1)c1cccnc1 | 100.0* | . | -0.71 | -4.3 | -4.6 | 0.8
COc1ccc(NS(=O)(=O)c2cccc(NC(=O)NCCCl)c2)cc1 | . | -1.22 | 0.01 | 1.0 | 70.9* | -1.11
CCc1ccccc1Nc1nc2ccccc2n1CC | . | 0.00717 | 0.59 | 0.2 | 72.1* | -0.182
CCN(CC(=O)NC1CCS(=O)(=O)C1)S(=O)(=O)c1ccc(C)c(C)c1 (stereo not drawn) | -27.6 | -0.517 | 0.8 | -0.2 | 54.9* | -0.186
O=C(NC(Cc1ccccc1)C(=O)O)c1ccccc1 (stereo not drawn) | . | . | 0.53 | 7.7 | 4.4 | 1.26
C/C(=N\NC(N)=S)c1ccc(Cl)s1 | 33.3 | -1.05 | -0.04 | -8.1 | -5.3 | 3.01
CC(=O)NC(=S)Nc1ccc(NC(=O)COc2ccc(Cl)cc2Cl)cc1 | . | -0.00707 | 0.56 | 6.2 | 15.9 | -0.315
COc1ccc(CNC(=O)/C=C/c2ccco2)cc1OC | 71.4* | 0.287 | . | 1.7 | 0.3 | 0.691

From PubChem
